Screening data (PubChem)
The list is not random: actives were taken first. Their share in the collection is about 2.5%.
LGR2 inh = inhibitors of bursicon-induced Drosophila LGR2 receptor cAMP signaling. 0.35% of 380,000 active. HEK293 LGR2, CRE-luciferase, bursicon-stimulated, 4 h. inhibition, % at 9.99 µM;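 active means drop in luminescence signal, shown as inhibition above about 50% in the replicate tests, limit read from the data, passing the limit was not always enough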;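 further: agonist challenge used bursicon conditioned medium at about half maximal strength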
EWS-Fli block = EWS/Fli transcriptional activity inhibition. A673 NR0B1-luciferase reporter, viability-normalised. 0.67% of 350,000 active. AID 651661. inhibition, % at 12.6 µM;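 active means mean inhibition of at least 50% after viability correction, with every replicate also passing that limit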;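 further: firefly luciferase signal divided by Alamar Blue viability fluorescence both relative to DMSO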
EBV LMP1 NFkB = reduces LMP1-driven NF-kappaB luciferase signal; LMP1-induced NF-kappaB luciferase reporter cells, luminescence; inhibition, % at 12.5 µM; 0.69% of 350,000 active; AID 504558; in the data active means inhibition above about 41%
TWEAK Fn14 block = TWEAK-Fn14 signaling inhibition. TWEAK-stimulated Fn14 reporter cells, luciferase luminescence, 8 h. inhibition, % at 10 µM. 2% of 360,000 active; in the data active means inhibition above about 50%
TROY NFkB inh = TROY signaling inhibition | Q293 LMP1-TROYcd NF-kB luciferase reporter, 4 h | inhibition, % at 10 µM | 0.98% of 360,000 active;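 active means compounds whose plate-normalised and pattern-corrected inhibition of the luciferase reporter signal at the single screening dose is 50% or more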
Of the large screens only hits and unclear results are named; the others gave an inactive call; ! = not active in a repeat.

COc1ccc(OC(=O)N(C)C[C@H]2OCc3ccccc3-c3c(n(C)c4ccccc34)C(=O)N([C@@H](C)CO)C[C@@H]2C)cc1	none (no result: EBV LMP1 NFkB, TWEAK Fn14 block, TROY NFkB inh)
COc1ccc(Br)cc1CN1CCN(C(=O)Cc2ccccc2)CC1	TWEAK Fn14 block 82.0 (no result: LGR2 inh, EWS-Fli block, TROY NFkB inh)
CN(C)c1ccc(/C=C/c2cc[n+](C)c3ccccc23)cc1	EBV LMP1 NFkB 42!, TWEAK Fn14 block 53!
C[C@H]1CN([C@@H](C)CO)C(=O)c2c(c3ccccc3n2C)-c2ccccc2CO[C@@H]1CN(C)C(=O)Oc1ccccc1	none (no result: EBV LMP1 NFkB, TWEAK Fn14 block, TROY NFkB inh)
CC1(C)N=C(c2ccccc2)[C@@H]2C(c3ccc([N+](=O)[O-])cc3)N21 (stereo partly specified)	TROY NFkB inh 52.7
O=C(O)c1cc[c]([Hg][Cl])cc1	TWEAK Fn14 block 64.6 (no result: LGR2 inh, EWS-Fli block)
O=C(O)[C@@H]1[C@@H](CO)[C@@H]2Cn3c(ccc(-c4ccccc4)c3=O)[C@H]1N2CC1CCCCC1	none (no result: EBV LMP1 NFkB, TWEAK Fn14 block, TROY NFkB inh)
COc1ccc(-c2ccc3n(c2=O)C[C@@H]2[C@@H](CO)[C@H](C(=O)O)[C@H]3N2C(=O)c2ccccc2F)cc1	none (no result: EBV LMP1 NFkB, TWEAK Fn14 block, TROY NFkB inh)
Cc1cc(C)n(-c2ccc(NN=C(C#N)C#N)cc2)n1	LGR2 inh 82, EBV LMP1 NFkB 57, TWEAK Fn14 block 84, TROY NFkB inh 65
CCCCC(CC)COCCCN=Cc1c(O)[nH]c(=S)[nH]c1=O (stereo unspecified)	TWEAK Fn14 block 60 (no result: EBV LMP1 NFkB)
Nc1cccc(SC2CC(=O)N(c3ccc(Cl)cc3C(=O)c3ccccc3)C2=O)c1 (stereo unspecified)	TWEAK Fn14 block 54.0
CCOC(=O)C(O)(c1ccc(NC(=S)NC(=O)c2ccc(Cl)cc2Cl)cc1)C(F)(F)F (stereo unspecified)	none (no result: EWS-Fli block)
CCOC(=O)[C@]12Cc3cc(C)ccc3[C@H]1N(C(C)C)C(=O)c1ccccc12	LGR2 inh 69 (no result: EBV LMP1 NFkB)
CC12CC[C@H]3[C@@H](CCC4(O)C[C@H](O)CCC34/C=N/NC(=O)c3ccccc3O)C1(O)CCC2C1=CC(=O)OC1 (stereo partly specified)	none
CC(=O)OC(C)(C)/C=C/C(=O)[C@](C)(O)[C@H]1[C@H](O)C[C@@]2(C)[C@@H]3CC=C4[C@H](C[C@H](O)C(=O)C4(C)C)[C@]3(C)C(=O)C[C@]12C	EBV LMP1 NFkB 50.5, TWEAK Fn14 block 65.2, TROY NFkB inh 61.8 (no result: LGR2 inh, EWS-Fli block)
COC(=O)[C@@H]1N[C@@H]2c3ccc(C4=CCCC4)c(=O)n3C[C@@H]2[C@H]1CO	none (no result: EBV LMP1 NFkB, TWEAK Fn14 block, TROY NFkB inh)
CCOP(=O)(CCP(=O)(OCC)OCC)OCC.C[CH2][Sn]([Cl])([Cl])[CH2]C	TWEAK Fn14 block 57.9
COC(=O)[C@H]1[C@H](CO)[C@H]2Cn3c(ccc(/C=C/c4ccccc4)c3=O)[C@@H]1N2Cc1ccccc1F	none (no result: EBV LMP1 NFkB, TWEAK Fn14 block, TROY NFkB inh)
O=C(Cc1ccccn1)N1CC2(C1)[C@@H](c1ccccc1)[C@@H](CO)N2Cc1ccccn1	none (no result: EBV LMP1 NFkB, TWEAK Fn14 block, TROY NFkB inh)
O=C(Cc1ccncc1)N1CCCCN2[C@H](CO)[C@@H](c3ccc(C#CC4(O)CCCC4)cc3)[C@@H]2C1	none (no result: EWS-Fli block, EBV LMP1 NFkB, TWEAK Fn14 block, TROY NFkB inh)
CN(C)[C@@H]1C(=O)C(C(N)=O)=C(O)[C@@]2(O)C(=O)C3=C(O)c4c(O)cccc4[C@@](C)(O)[C@H]3[C@H](O)[C@@H]12	EBV LMP1 NFkB 90!
C/C=C/c1ccc(C2[C@@H]3CN(C(C)=O)C[C@H]2N3)cc1 (stereo partly specified)	none (no result: EBV LMP1 NFkB, TWEAK Fn14 block, TROY NFkB inh)
CCCCn1c(N)c(C(=O)OCC2CCCO2)c2nc3ccccc3nc21 (stereo unspecified)	none
CN1CCN(CC(=O)Nc2ccc(Cl)cc2C(=O)c2ccccc2)CC1	none (no result: LGR2 inh, EWS-Fli block)
CCOP(=O)(OCC)OCC	none
Nc1ncnc2c1ccn2[C@@H]1O[C@H](CO)[C@@H](O)[C@H]1O	LGR2 inh 93, EWS-Fli block 56, EBV LMP1 NFkB 92, TWEAK Fn14 block 95, TROY NFkB inh 52
CCCCCN1C(=O)c2ccccc2[C@@]2(C(=O)OCC)Cc3cc(OC)ccc3[C@@H]12	LGR2 inh 64 (no result: EBV LMP1 NFkB)
COc1ccc(C(=O)O)cc1OC	none
C[C@@H]1C[C@@H]([C@H](O)CC2CC(=O)NC(=O)C2)C(=O)[C@@H](C)C1	LGR2 inh 78.6, EBV LMP1 NFkB 78.8, TWEAK Fn14 block 80.4, TROY NFkB inh 53.2
CCN1[C@@H]2c3ccc(-c4ccc(OC)cc4)c(=O)n3C[C@H]1[C@H](CO)[C@H]2C(=O)OC	none (no result: EBV LMP1 NFkB, TWEAK Fn14 block, TROY NFkB inh)
COC(=O)[C@@H]1[C@@H](CO)[C@@H]2Cn3c(ccc(/C=C/c4ccccc4)c3=O)[C@H]1N2CC1CCCC1	none (no result: EBV LMP1 NFkB, TWEAK Fn14 block, TROY NFkB inh)
Cc1ccc(/C=C2\C(=O)NC(=S)N(c3ccc(F)cc3)C2=O)s1	none
CCOC(=O)C(NC(=O)C(Cc1ccc(N(CCCl)CCCl)cc1)NC(C)=O)C(C)C (stereo unspecified)	none
CC(=O)OC(C)(C)/C=C/C(=O)C(C)(O)C1[C@H](O)C[C@@]2(C)C3CC=C4C(CC[C@@H](O)C4(C)C)[C@]3(CO)C(=O)C[C@]12C (stereo partly specified)	LGR2 inh 73.2, TROY NFkB inh 61.0
CCOC(=O)C(O)(c1ccc(NC(=S)NC(=O)c2ccc(Cl)cc2Cl)c(C)c1)C(F)(F)F (stereo unspecified)	TWEAK Fn14 block 71.6, TROY NFkB inh 58.4
O=C(Cc1cccnc1)N1CCCCN2[C@H](CO)[C@@H](c3ccc(C#CC4CCCC4)cc3)[C@H]2C1	none (no result: EBV LMP1 NFkB, TWEAK Fn14 block, TROY NFkB inh)
CCCN1[C@@H]2Cn3c(ccc(-c4cccc(OC)c4)c3=O)[C@H]1[C@@H](C(=O)OC)[C@@H]2CO	none (no result: EBV LMP1 NFkB, TWEAK Fn14 block, TROY NFkB inh)
CCOC(=O)[C@]12Cc3cc(C)ccc3[C@H]1N(C1CCCCC1)C(=O)c1cc(OC)ccc12	LGR2 inh 68, TWEAK Fn14 block 101, TROY NFkB inh 54 (no result: EBV LMP1 NFkB)
CC12CC[C@H]3[C@@H](CCC4(O)C[C@H](O)CCC34/C=N/NC(=O)c3ccccc3F)C1(O)CCC2C1=CC(=O)OC1 (stereo partly specified)	TWEAK Fn14 block 95
CC(=O)OC1(C)CC(C)C(=O)C(C(O)CC2CC(=O)NC(=O)C2)C1 (stereo unspecified)	EBV LMP1 NFkB 88.7, TWEAK Fn14 block 102.9, TROY NFkB inh 85.8 (no result: LGR2 inh)
O=C(Cc1cccnc1)N1CCCCN2[C@H](C1)[C@@H](c1ccc(C#CC3CC3)cc1)[C@@H]2CO	none (no result: LGR2 inh, EBV LMP1 NFkB, TWEAK Fn14 block, TROY NFkB inh)
OCC[N+]12CCC(CC1)C(C(O)(c1ccccc1)c1ccccc1)C2 (stereo unspecified)	TROY NFkB inh 54.4
COC(=O)[C@H]1[C@H](CO)[C@H]2Cn3c(cccc3=O)[C@@H]1N2C(=O)C1CC1	none (no result: EBV LMP1 NFkB, TWEAK Fn14 block, TROY NFkB inh)
CC1=C(N2CC2)C(=O)C(CO)=C(N2CC2)C1=O	EBV LMP1 NFkB 89
Oc1cc(Cl)ccc1Oc1ccc(Cl)cc1Cl	TROY NFkB inh 51.1 (no result: LGR2 inh)
COC(=O)[C@H]1[C@H](CO)[C@H]2Cn3c(ccc(/C=C/c4ccccc4)c3=O)[C@@H]1N2C(=O)C1CCC1	none (no result: EBV LMP1 NFkB, TWEAK Fn14 block, TROY NFkB inh)
O=C(Cc1ccccc1)N1C[C@H]2[C@@H](c3ccccc31)[C@@H](CO)N2Cc1ccccc1	none (no result: EBV LMP1 NFkB, TWEAK Fn14 block, TROY NFkB inh)
CC(=O)OC1C(O)C(C)OC(OC2C(OC(=O)C3CCC4C(C3)OC3(CC(OC(=O)/C=C/c5ccccc5)C(C)CO3)C43CO3)OC(C)C(O)C2OC(C)=O)C1O (stereo unspecified)	LGR2 inh 99, EBV LMP1 NFkB 85, TWEAK Fn14 block 101, TROY NFkB inh 84
COC(=O)[C@H]1[C@H](CO)[C@H]2Cn3c(ccc(C4=CCCC4)c3=O)[C@@H]1N2CC1CCCCC1	none (no result: EBV LMP1 NFkB, TWEAK Fn14 block, TROY NFkB inh)
CCN(CC)S(=O)(=O)c1ccc(NN=C(C#N)C#N)cc1	TWEAK Fn14 block 67, TROY NFkB inh 63 (no result: LGR2 inh)
